# Measured values from PubChem BioAssay (NCATS).
# Values joined by “and” are separate entries in the source; they are usually repeats but may differ in a detail not shown here. Equal entries are not always repeated. Results filed as inconclusive are left out. Where a call stands in place of a potency, no number is given. Active and inactive are the calls of the source. Calls come from the whole dose curve; as a rule, active = well fitted curve in the direction sought with a large enough effect; inconclusive = small, poorly fitted or top-dose-only effect, or another doubt; inactive = no such curve, though single readings can be large; an effect the other way counts as inactive or inconclusive.
# Assay: qHTS of pediatric cancer cell lines to identify multiple opportunities for drug repurposing: Primary screen for OHS-50 cells (AID 1347103); note: nearly all actives have a fitted effect of over 40% in size
# Conditions: OHS-50 osteosarcoma viability, CellTiter-Glo luminescence, 48 h; series mostly up to 57.3 µM
# How it was run: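 Cells (500-1,000/well) rested 5 h, then received compounds for 48 h; metabolically active cells were measured by CellTiter-Glo luminescence. Final concentrations spanned up to 46 µM (MIPE, 11-point) or 0.59 nM-46 µM (NPC, 8-point) in primary screens, 11-point in follow-ups.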
# Potency is the fitted concentration of half-maximal effect.
row,SMILES,Potency
1,O=C(O)c1cn(C2CC2)c2cc(N3CCNCC3)c(F)cc2c1=O,inactive
2,OCc1ccc(-c2nn(Cc3ccccc3)c3ccccc23)o1,1.72 µM (active)
3,COC(c1ccccc1)(c1ccccc1)[C@H](Oc1nc(C)cc(C)n1)C(=O)O,inactive
4,CN(C)c1ccc(C(=C2C=CC(=[N+](C)C)C=C2)c2ccc(N(C)C)cc2)cc1,978 nM (active) and 217 nM (active)
5,CN(CCOc1ccc(CC2SC(=O)NC2=O)cc1)c1ccccn1 (stereo not drawn),inactive
6,S=P(N1CC1)(N1CC1)N1CC1,24.3 µM (active)
7,CCc1c2c(nc3ccc(OC(=O)N4CCC(N5CCCCC5)CC4)cc13)-c1cc3c(c(=O)n1C2)COC(=O)[C@]3(O)CC,0.769 µM (active)
8,CCn1cc(C(=O)O)c(=O)c2cc(F)c(N3CCNCC3)nc21,inactive
9,C[C@@H]1CN(c2c(F)c(N)c3c(=O)c(C(=O)O)cn(C4CC4)c3c2F)C[C@H](C)N1,inactive
10,CO[C@@]12[C@H](COC(N)=O)C3=C(C(=O)C(C)=C(N)C3=O)N1C[C@@H]1N[C@@H]12,3.85 µM (active)
11,C#CCN[C@@H]1CCc2ccccc21,inactive
12,NCCCC(O)(P(=O)(O)O)P(=O)(O)O,inactive
13,O=C(O)c1cc(=O)[nH]c(=O)[nH]1,inactive
14,CCOC(=O)c1ccc(OC(=O)CCCCCN=C(N)N)cc1,inactive
15,Cc1oc(=O)oc1CN1CCN(c2cc3c(cc2F)c(=O)c(C(=O)O)c2n3C(C)S2)CC1 (stereo not drawn),inactive
16,O=C(N[C@H](CO)[C@H](O)c1ccc([N+](=O)[O-])cc1)C(Cl)Cl,inactive
17,NC(=O)c1cccc(N)c1,inactive
18,O=C(O)CCn1c2c(c3ccccc31)C[C@H](NS(=O)(=O)c1ccc(F)cc1)CC2,inactive
19,N[C@@H](C(=O)N[C@@H]1C(=O)N2C(C(=O)O)=C(Cl)CS[C@H]12)c1ccccc1,inactive

row,SMILES,Potency
1,CC(C)NCC(O)c1ccc(NS(C)(=O)=O)cc1 (stereo not drawn),inactive
2,COc1ccc2c(c1)c(CC(=O)OCC(=O)O)c(C)n2C(=O)c1ccc(Cl)cc1,inactive
3,CCCCc1oc2ccc(NS(C)(=O)=O)cc2c1C(=O)c1ccc(OCCCN(CCCC)CCCC)cc1,10.9 µM (active) and 15.5 µM (active)
4,Cc1noc(NS(=O)(=O)c2ccc(N)cc2)c1C,inactive
5,Cc1ncc([N+](=O)[O-])n1CCO,inactive
6,CCN(C)C(=O)Oc1cccc([C@H](C)N(C)C)c1,inactive
7,CCN[C@H]1C[C@H](C)S(=O)(=O)c2sc(S(N)(=O)=O)cc21,inactive
8,NC(=O)N1c2ccccc2CC(=O)c2ccccc21,inactive
9,CCCCS(=N)(=O)CCC(N)C(=O)O (stereo not drawn),inactive
10,COc1ccccc1OCC(O)COC(N)=O (stereo not drawn),inactive
11,Cc1onc(-c2ccccc2Cl)c1C(=O)N[C@@H]1C(=O)N2[C@@H]1SC(C)(C)[C@@H]2C(=O)O,inactive
12,CCN(CC)CCn1c(=O)c(Cc2ccc(OC)cc2)nc2ccccc21,inactive
13,Cc1cccc(Nc2ccncc2S(=O)(=O)NC(=O)NC(C)C)c1,inactive
14,NC(N)=NC(N)=NCCc1ccccc1,11 µM (active) and 3.85 µM (active)
15,O=P(O)(O)C(O)(Cc1cccnc1)P(=O)(O)O,inactive
16,COc1ncnc(NS(=O)(=O)c2ccc(N)cc2)c1OC,inactive
17,CC(C)C1CCC(C(=O)N[C@H](Cc2ccccc2)C(=O)O)CC1 (stereo partly drawn),inactive
18,CCOCC(O)COc1ccc(NC(=O)CC[S+](C)C)cc1 (stereo not drawn),inactive

# Assay: qHTS of pediatric cancer cell lines to identify multiple opportunities for drug repurposing: Primary screen for RD cells (AID 1347104); note: nearly all actives have a fitted effect of over 55% in size
# Conditions: RD rhabdomyosarcoma viability, CellTiter-Glo luminescence, 48 h; series mostly up to 46 µM
# How it was run: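 Primary screen of approved and investigational compounds on cells in growth media at 37 degrees C, 5% CO2. MIPE set at 11-point and NPC set at 8-point dilutions; viability scored by ATP-based luminescence at 48 hours.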
row,SMILES,Potency
1,O=C(O)c1cn(C2CC2)c2cc(N3CCNCC3)c(F)cc2c1=O,inactive
2,OCc1ccc(-c2nn(Cc3ccccc3)c3ccccc23)o1,inactive
3,COC(c1ccccc1)(c1ccccc1)[C@H](Oc1nc(C)cc(C)n1)C(=O)O,inactive
4,CN(C)c1ccc(C(=C2C=CC(=[N+](C)C)C=C2)c2ccc(N(C)C)cc2)cc1,1.88 µM (active) and 662 nM (active)
5,CN(CCOc1ccc(CC2SC(=O)NC2=O)cc1)c1ccccn1 (stereo not drawn),inactive
6,CCn1cc(C(=O)O)c(=O)c2cc(F)c(N3CCNCC3)nc21,inactive
7,CO[C@@]12[C@H](COC(N)=O)C3=C(C(=O)C(C)=C(N)C3=O)N1C[C@@H]1N[C@@H]12,18.8 µM (active) and 18.7 µM (active)
8,C#CCN[C@@H]1CCc2ccccc21,inactive
9,NCCCC(O)(P(=O)(O)O)P(=O)(O)O,inactive
10,Cc1oc(=O)oc1CN1CCN(c2cc3c(cc2F)c(=O)c(C(=O)O)c2n3C(C)S2)CC1 (stereo not drawn),inactive
11,O=C(N[C@H](CO)[C@H](O)c1ccc([N+](=O)[O-])cc1)C(Cl)Cl,inactive
12,N[C@@H](C(=O)N[C@@H]1C(=O)N2C(C(=O)O)=C(Cl)CS[C@H]12)c1ccccc1,inactive
13,CCCCc1oc2ccc(NS(C)(=O)=O)cc2c1C(=O)c1ccc(OCCCN(CCCC)CCCC)cc1,18.7 µM (active) and 23.7 µM (active)
14,Cc1noc(NS(=O)(=O)c2ccc(N)cc2)c1C,inactive
15,Cc1ncc([N+](=O)[O-])n1CCO,inactive
16,CCN(C)C(=O)Oc1cccc([C@H](C)N(C)C)c1,inactive
17,CCN[C@H]1C[C@H](C)S(=O)(=O)c2sc(S(N)(=O)=O)cc21,inactive
18,CCCCS(=N)(=O)CCC(N)C(=O)O (stereo not drawn),inactive
19,Cc1cccc(Nc2ccncc2S(=O)(=O)NC(=O)NC(C)C)c1,inactive
20,O=P(O)(O)C(O)(Cc1cccnc1)P(=O)(O)O,inactive
21,CC(C)C1CCC(C(=O)N[C@H](Cc2ccccc2)C(=O)O)CC1 (stereo partly drawn),inactive
